Test results published in PubChem BioAssay (NCATS).
A number with no mark means an inactive call. The rule behind the calls is not given here.
Potency is the fitted concentration of half-maximal effect.

What follows are molecules tested on HIV-1 nucleocapsid protein NCp7 (binding to TG oligonucleotide) (assay: HIV Nucleocapsid (AID 346;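 note: potency is for inhibitors that block NC binding and lower polarization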)). Settings: HIV-1 NC / fluorescein-TGTGTGTG probe, fluorescence polarization.
Method in brief: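 HIV-1 NC (100 nM) binding to fluorescein-labelled ssDNA TG4xF (10 nM) in Hepes pH 7.5, 250mM NaCl, 1uM ZnCl2, TCEP and 2-mercaptoethanol; compounds pin-transferred, 1 hr room temperature, fluorescence polarization read on CCD imager.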
`CN1CCN(c2ncnc3ccc(-c4ccoc4)cc23)CC1` was tested, and the Potency was greater than 20 µM.
`CN1CCCC2(CCN(C(=O)c3cnccn3)CC2)C1` showed a Potency greater than 20 µM.
Work on `COc1ccc(-c2nc3cnc(N4CCN(C)CC4)nc3n(CCC#N)c2=O)cc1` yielded a Potency greater than 20 µM.
For `c1ccc(-c2ccc(N3CC[C@@]4(CCCNC4)C3)cc2)cc1`, the Potency was greater than 20 µM.
In the case of `CCNc1ncc2ncc(=O)n(Cc3cccc(OC)c3)c2n1`, the Potency was greater than 20 µM.
In the case of `CC(=O)N1CCC2(CC1)CN(c1ccncc1)C2`, the Potency was greater than 20 µM.
With `CN(C)Cc1ccccc1-c1cncnc1Nc1ccncc1` the Potency was greater than 20 µM.
For `COCC(=O)N1CCC2(CC1)CN(C(=O)Nc1cccc(F)c1)C2`, the Potency was greater than 20 µM.
With `COc1ccc(-c2nc3cnc(Nc4cccc(OC)c4)nc3n(C[C@H]3CCCO3)c2=O)cc1` the Potency was 14.4 µM.
With `COc1cccc(-c2nccc(NCc3ccccc3OC)n2)c1` the Potency was greater than 20 µM.
`FC(F)(F)c1cc(CN2CCC3(CCNCC3)CC2)cc(C(F)(F)F)c1` was tested, and the Potency was greater than 20 µM.
`CC(C)NC(=O)N1CC2(CCN(C(=O)c3ccco3)CC2)C1` was tested, and the Potency was greater than 20 µM.
With `COc1ccc(-n2c(=O)c(-c3cn(C)c4ccccc34)nc3cnc(N4CCOCC4)nc32)cc1` the Potency was greater than 20 µM.
`CC(=O)NCCNc1nc(-c2ccccc2C(F)(F)F)nc2ccccc12` gave a Potency greater than 20 µM.
`COc1ccccc1-c1ccc2ncnc(Nc3ccccc3)c2c1` showed a Potency greater than 20 µM.
`CN(Cc1ccco1)c1cc(-c2ccccc2Cl)ncn1` was tested, and the Potency was greater than 20 µM.
With `Cc1nc2cnc(N3CCNCC3)nc2n(Cc2ccc(F)cc2)c1=O` the Potency was greater than 4 µM.
Work on `O=c1c(-c2cccc(Cl)c2)nc2cncnc2n1Cc1ccccc1Cl` yielded a Potency greater than 20 µM.
Work on `COc1ccccc1-c1cc(Nc2ccc(F)cc2)ncn1` yielded a Potency greater than 20 µM.
Work on `Cn1cc(-c2nc3cnc(N4CCOCC4)nc3n(C3CC3)c2=O)c2ccccc21` yielded a Potency greater than 20 µM.
Molecule `CCNc1ncc2nc(-c3ccccc3)c(=O)n(C[C@H]3CCCO3)c2n1` has a Potency greater than 20 µM.
For `CN(C)c1ncc2nc(-c3ccc(F)cc3)c(=O)n(Cc3ccc(F)cc3)c2n1`, the Potency was greater than 20 µM.
In the case of `CC(=O)NCCNc1nc(-c2ccc(N(C)C)cc2)nc2ccccc12`, the Potency was greater than 20 µM.
In the case of `CC(C)NC(=O)N1CCCC2(CCN(S(=O)(=O)c3ccccc3)CC2)C1`, the Potency was greater than 4 µM.
In the case of `c1ccc(CNc2ncncc2-c2cccnc2)cc1`, the Potency was greater than 20 µM.
